Sfp inh = qHTS Assay for Inhibitors of Bacillus subtilis Sfp phosphopantetheinyl transferase (PPTase); Biochemical Sfp PPTase activity, qHTS; Potency, µM, most hits filed as inhibitors; actives 3.5% (n = 310,000);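 note: the enzyme is Sfp with the accession as filed and its product quenches rhodamine fluorescence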
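After 15 min at room temperature with compound, 15 nM Sfp received 5 uM rhodamine-CoA plus 12.5 uM BHQ-2-ybbR (50 mM Hepes pH 7.6, 10 mM MgCl2). Rate came from the fluorescence difference over 30 min, ex 525/em 598 nm.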
L3MBTL1 inh = qHTS Assay for the Inhibitors of L3MBTL1; Lethal(3)malignant brain tumor-like protein 1 (Homo sapiens), Q9Y468; AlphaScreen L3MBTL1–H3K9me1 peptide binding; Potency, µM (top dose mostly 57.1 µM), most hits filed as inhibitors; actives 0.66% (n = 230,000); note: nearly all actives have a fitted effect of over 60% in size
Target sequence (Q9Y468 whole entry, looked up): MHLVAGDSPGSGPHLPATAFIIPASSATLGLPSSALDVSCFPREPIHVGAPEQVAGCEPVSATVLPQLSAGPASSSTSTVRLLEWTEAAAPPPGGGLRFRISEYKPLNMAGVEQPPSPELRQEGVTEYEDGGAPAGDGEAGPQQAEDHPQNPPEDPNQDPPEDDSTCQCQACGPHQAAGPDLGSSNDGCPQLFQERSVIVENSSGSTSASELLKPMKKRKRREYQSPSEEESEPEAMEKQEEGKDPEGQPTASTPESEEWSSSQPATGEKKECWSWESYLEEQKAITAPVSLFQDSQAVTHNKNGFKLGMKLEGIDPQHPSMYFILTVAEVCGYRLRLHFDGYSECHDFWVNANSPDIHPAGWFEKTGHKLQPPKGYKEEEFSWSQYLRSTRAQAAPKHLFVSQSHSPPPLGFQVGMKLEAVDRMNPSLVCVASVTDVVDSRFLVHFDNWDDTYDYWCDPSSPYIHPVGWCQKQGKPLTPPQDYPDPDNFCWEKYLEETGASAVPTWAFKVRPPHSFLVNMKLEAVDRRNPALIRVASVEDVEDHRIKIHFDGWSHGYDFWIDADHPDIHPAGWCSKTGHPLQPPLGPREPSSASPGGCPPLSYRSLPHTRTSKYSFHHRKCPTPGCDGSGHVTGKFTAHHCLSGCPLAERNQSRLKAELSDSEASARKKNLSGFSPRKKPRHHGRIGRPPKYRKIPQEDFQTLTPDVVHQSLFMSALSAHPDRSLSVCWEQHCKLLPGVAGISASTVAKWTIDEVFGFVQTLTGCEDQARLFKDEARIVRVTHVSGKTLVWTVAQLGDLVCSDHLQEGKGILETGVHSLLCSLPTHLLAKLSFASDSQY
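Read-out is AlphaScreen signal from streptavidin donor and nickel chelate acceptor beads (10 ug/mL final each) bridging L3MBTL1 (50 nM) and biotinylated K9-monomethylated H3(1-15) peptide (75 nM), after 30 min compound exposure at room temperature.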
G9a inh = qHTS Assay for Inhibitors of Histone Lysine Methyltransferase G9a; AID 504332, 2011; G9a H3K9 monomethylation, AlphaScreen, 2 h; actives 8.8% (n = 350,000); Potency, µM (series often up to 102 µM), most hits filed as inhibitors; Histone-lysine N-methyltransferase EHMT2 (Homo sapiens), Q96KQ7; note: nearly all actives have a fitted effect of over 75% in size
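Methyltransferase reactions run at room temperature for 2 h (20 nM enzyme, 500 nM biotin-H3K9 peptide, 20 uM SAM) after a 15 min compound preincubation; product detected by AlphaScreen beads and anti-H3K9me1 antibody.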
BAZ2B inh = qHTS Assay for Inhibitors of BAZ2B; Bromodomain adjacent to zinc finger domain protein 2B (Homo sapiens), Q9UIF8; AlphaScreen BAZ2B-H3K14Ac peptide displacement; Potency, µM (doses to about 114 µM), hits mostly inhibitors; actives 4.4% (n = 360,000); AID 504333, 2011; note: nearly all actives have a fitted effect of over 60% in size
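Protein-peptide AlphaScreen: BAZ2B 50 nM, b-H3K14Ac 50 nM, 1x PBS pH 7.4 + 0.01% Tween-20. Preincubation 30 min RT; cpd 30 min RT (top 110 uM); beads 20 min RT, light-protected.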
HP1b chromo inh = HTS for Inhibitors of HP1-beta Chromodomain Interactions with Methylated Histone Tails; AlphaScreen HP1-beta / biotin-H3K9me3 peptide binding; AID 540317, 2011; Potency, µM (doses to about 114 µM), actives largely listed as inhibitors; Chromobox protein homolog 1 (Homo sapiens), P83916; actives 0.56% (n = 390,000); note: nearly all actives have a fitted effect of over 70% in size
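Compound inhibition of the preformed complex between 50 nM HP1-beta and 50 nM biotinylated H3K9me3 peptide was read by AlphaScreen. Buffer was PBS pH 7.4 with 0.01% Tween-20. Incubations ran 30 min at room temperature, with 10 ug/mL donor/acceptor beads.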
JMJD2A Tudor = qHTS Assay for Inhibitors of JMJD2A-Tudor Domain | Lysine-specific demethylase 4A (Homo sapiens), O75164 | AlphaScreen JMJD2A-Tudor / H3K4me3 peptide binding | Potency, µM (top dose mostly 114 µM), most hits filed as inhibitors | actives 4.4% (n = 390,000); note: nearly all actives have a fitted effect of over 50% in size
Hits are given with their value; i = inactive; ? = inconclusive; nt = no result shown; [ ] = another dose, or the depositor's remark. Rows were chosen to be rich in hits. Some 12% of all compounds tested hit in one or more screens of this group. Calls come from the whole dose curve; as a rule, active = well fitted curve in the direction sought with a large enough effect; inconclusive = small, poorly fitted or top-dose-only effect, or another doubt; inactive = no such curve, though single readings can be large; an effect the other way counts as inactive or inconclusive.

SMILES	Sfp inh	L3MBTL1 inh	G9a inh	BAZ2B inh	HP1b chromo inh	JMJD2A Tudor
O=C(O)c1cccc(NC(=O)c2cn(-c3ccccc3)nc2-c2cc3ccccc3o2)c1	i	i	i	50.1µM	i	i
CC(=O)c1ccc(NC(=O)C2CCC(CNS(=O)(=O)c3ccc4c(c3)CCCC(=O)N4)CC2)cc1 (stereo not drawn)	nt	nt	i	i	i	i
COc1ccc(C(=O)Nn2c(C)nc3ccccc3c2=O)cc1[N+](=O)[O-]	i	nt	i	i	i	i
COc1ccccc1-c1cc(-n2ccnc2)ncn1	i	nt	i[0.501 µM]	nt	nt	nt
N#Cc1c(-c2ccc(Cl)cc2)cc(-c2cccs2)nc1SCC(=O)O	40µM	nt	8.9µM	22µM	i	28µM
Cn1c(Cn2nnc3ccccc32)nnc1SCC(=O)c1ccc(F)cc1	?	i	35.5µM	i	i	44.7µM
C[C@H]1CN([C@@H](C)CO)C(=O)Cc2cc(NC(=O)C3CC3)ccc2O[C@H]1CN(C)Cc1ccc(Oc2ccccc2)cc1	nt	i	nt	nt	i	?
Nc1nnc(SCC(=O)Nc2sc3c(c2C(=O)c2ccccc2)CCCC3)s1	i	i	?	?	?	?
COc1cc(CNC2CCCC2)c(Br)cc1OC1CCCC1	i	i	i	i	i	i
O=S(=O)(c1cccc(NC(=S)Nc2ccc(Br)cc2Cl)c1)N1CCOCC1	44.7µM	i	i[12.7 µM]	i	i	i
CCC(=O)N1c2ccccc2NC2=C(C(=O)CC(c3ccco3)C2)C1c1ccco1 (stereo not drawn)	i	nt	i[12.7 µM]	i	i	i
COc1ccc2c(c1)c(-c1csc(N)n1)c(C)n2C	i	i[2.29 µM]	i[0.501 µM]	79µM	i	i
CCCCOC(=O)C(C)c1c(C)[nH]c(=S)[nH]c1=O (stereo not drawn)	i	i	40µM	i	i	i
COC(=O)[C@]1(C)N[C@H](CN(C)C(=O)Nc2ccc(OC)cc2)[C@@H]2C(=O)N(Cc3ccccc3)C(=O)[C@@H]21	nt	i	nt	nt	i	i
O=C1/C(=C/c2cccnc2)CCC/C1=C\c1cccnc1	i	i	i	i	i	i
O=C1ON=C(c2ccccc2)/C1=C/c1ccccc1	45µM	i	45µM	i	i	i
COC(=O)c1ccc(N=NNc2ccccc2)cc1	?	i	8.9µM	?	i	i
S=c1[nH]nc(C2CCCCC2)n1Cc1ccccc1	i	i	11µM	i	i	35µM
Cc1cc(NS(=O)(=O)c2cn(C)nc2C)no1	i	nt	nt	i	i	i
CC[n+]1c(/C=C2\C=C(C)CC(C)C2)sc2ccccc21 (stereo not drawn)	35µM	i	?	?	i	50µM
O=C(CN1C(=O)C(=O)N(Cc2ccco2)C1=O)c1c[nH]c2ccccc12	?	i	50.1µM	i	i	i
CCN(CC)C(=O)c1cccc2nc3ccccc3nc12	i	i	i	i	i	79µM
O=C(NCCc1cccc(Cl)c1)c1cccc(-n2cnnn2)c1	nt	i	45µM	i	i	i
CC(=O)Nc1nc(-c2ccc3c(c2)CCN3C(=O)C2CC2)c(C)s1	i	nt	?	i	i	i
COC(=O)c1sc(N2C(=O)C(O)=C(C(=O)c3ccc(C)o3)C2c2ccc(OC)c(OC)c2)nc1C (stereo not drawn)	?	nt	32µM	i	i	?
SMILES	Sfp inh	L3MBTL1 inh	G9a inh	BAZ2B inh	HP1b chromo inh	JMJD2A Tudor
O=C1CC(N2CCCc3ccccc32)C(=O)N1c1ccccc1 (stereo not drawn)	i	i	39.8µM	i	i	i
N#Cc1cc2cc3c(cc2nc1SCC(=O)OC1CCCCC1)OCO3	i	i	i	i	i	i
COn1c2c(c3c4nonc4ccc31)CCCC2	i	nt	10µM	i	i	i
CN(C)C(=S)Nc1ccc(Cl)cc1	i	i	i	i	i	i
COc1cccc(OC)c1C(=O)Nc1ccc(S(=O)(=O)Nc2nccc(C)n2)cc1	nt	nt	i	i	i	i
Cc1cccc2sc(NC(=O)CCn3cccc3)nc12	i	nt	50µM	nt	?	i
CCc1ccc(CN2CCC(n3nccc3NC(=O)c3ccccc3)CC2)o1	i	nt	i	i	i	i
CC1CCN(C(=O)CCN2C(=O)/C(=C/c3cccs3)SC2=S)CC1	i	nt	31.6µM	?	?	28.2µM
COC(=O)COC(=O)c1ccc(-n2nnnc2SC)cc1	i	nt	i[2.33 µM]	i	i	i
COc1cccc(C(=O)Oc2ccc(/C=N/Nc3ccc(C(=O)O)cc3)cc2OC)c1	?	i	nt	50.1µM	i	?
c1ccc2c(c1)ncn2Cc1nnc2sc(-c3ccc4c(c3)OCO4)nn12	i	i	nt	?	?	i
CCOC(=O)c1cc(-c2ccc(C)cc2)n(CCC(=O)N2CCN(c3ccccn3)CC2)c1C	i	i	28µM	45µM	?	35µM
COc1ccc(CNc2oc(-c3ccccc3)nc2C#N)cc1	i	i	40µM	45µM	i	?
Cc1cccc(CSc2nc(-c3cccs3)ccc2C#N)c1	nt	nt	i	i	i	i
O=[N+]([O-])c1ccc(N2CCN(c3ccc(F)cc3)CC2)cc1	i	nt	i	i	i	i
COc1ccc(CNC(=O)CN2C(=O)NC(Cc3ccccc3)(c3ccccc3)C2=O)cc1OC (stereo not drawn)	nt	i	8.9µM	i	i	i
Cc1ccc(Sc2ccc(C(=O)N(C)C)cc2[N+](=O)[O-])cc1	i	i	?	i	i	i
COc1ccc(OC)c(NC(=O)c2c(NCc3ccc(OC)c(OC)c3)sc3c2CCC(C)C3)c1 (stereo not drawn)	nt	nt	13µM	?	?	50µM
O=C(O)c1cc(-c2ccc(-c3c(-c4ccc5c(c4)OCO5)noc3-c3ccsc3)cc2)nc2ccccc12	i	i	56.2µM	?	i	89.1µM
CCc1nc(N[C@H](C(=O)O)C(C)CC)c2oc3ccccc3c2n1 (stereo partly drawn)	i	i	i[0.501 µM]	i	i	i
O=c1c2cc(Cl)ccc2[nH]c(=S)n1Cc1ccco1	i	i	i[12.7 µM]	i	i	i
Cc1cccc(C(=O)Nc2ccc(N3CCC(CCN4CCOCC4)CC3)c(C(=O)O)c2)c1	nt	i	i[12.7 µM]	32µM	i	i
COc1cccc(/C=N/NC(=O)C(=O)N2CCCC2)c1OC	i	i	?	i	i	i
O=C(Nc1ccc(N=Nc2ccccc2)c(NC(=O)C2CCCO2)c1)C1CCCO1 (stereo not drawn)	i	?	?	28.2µM	?	35.5µM
COc1ccc(NS(=O)(=O)c2ccc(N3CCCC3)c(NC(=S)Nc3cccc(C)c3C)c2)cc1	13µM	i	1.3µM	?	?	56µM
CCC(C)NCCCCOc1ccc(Cl)cc1C (stereo not drawn)	i	i	?	i	i	14µM
